The source of these data is PubChem BioAssay.

The source made the active and inactive calls.

Assay [1] can be described thus: small molecules captured by biotinylated probe aFSTL3 – biochemical, small-molecule microarray, fluorescence 635/667, stem cell growth factor project, primary screen (AID 1064).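 Also: measures binding of the biotinylated anti-FSTL3 antibody to printed compounds.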 The conditions noted are these: higher = more signal.
Assay [2] can be described thus: binders from COS7 lysate, DM2A8 probe, primary screen, torsin A project, cell lysate, small-molecule microarray, fluorescence 635/667 (AID 1065). The conditions noted are these: higher = more signal, COS7 lysate expressing mutant human TOR1A.
Assay [3] is described as follows: small molecules captured by biotinylated probe aFGF2 – biochemical, small-molecule microarray, fluorescence 635/667, stem cell growth factor project, primary screen (AID 1067).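 Also: measures binding of biotinylated aFGF2 protein to printed compounds on slides; z-score merges feature fluorescence and signal-to-noise across triplicate slides.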 The conditions noted are these: higher = more signal.
Assay [4] is described as follows: small molecules captured by biotinylated probe aFGF10 – biochemical, small-molecule microarray, fluorescence 635/667, stem cell growth factor project, primary screen (AID 1071).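 Also: score merges 667 nm spot intensity and signal to noise from triplicate slides.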 The conditions noted are these: higher = more signal.
Assay [5] has as its target Neurogenic locus notch homolog protein 2 (Homo sapiens) (UniProt Q04721). Briefly: small molecules binding Notch2 protein – biochemical, small-molecule microarray, 635 nm fluorescence, stem cell growth factors, primary screen (AID 1073). The conditions noted are these: higher = more signal.
Assay [6] has as its target Pro-neuregulin-1, membrane-bound isoform (Homo sapiens) (UniProt Q02297). Briefly: small molecules binding neuregulin-1 protein – biochemical, small-molecule microarray, fluorescence 635/667, psychiatric disease protein project, primary screen (AID 1075).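 Also: score combines 667 nm spot fluorescence with signal to noise.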 The conditions noted are these: NRG1 binding, 635 nm fluorescence, higher = more signal.
For assay [7], the system named is Neuregulin-1 EGF-like domain. Briefly: small molecules binding NRG1 EGF domain – biochemical, small-molecule microarray, 635 nm fluorescence, primary screen (AID 1081).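 Also: binding of the protein to compounds printed on small-molecule microarray slides.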 The conditions noted are these: higher = more signal.
Assay [8] in a line: FRG1 expression reporter modulators in myotubes – cell-based, C2C12 myotubes, firefly/Renilla luciferase, luminescence, FRG1 inhibition for FSHD, primary screen (AID 1084). The conditions noted are these: FRG1 promoter luciferase, higher = more signal, called active from +8 up or from −8 down.
The nature of assay [9]: small molecules captured by biotinylated probe aFST – biochemical, small-molecule microarray, fluorescence 635/667, stem cell growth factor project, primary screen (AID 1086).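 Also: score merges 667 nm fluorescence with signal-to-noise of each printed compound spot.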 The conditions noted are these: higher = more signal.
Assay [10] can be described thus: binders of probe aHhip on microarray, primary screen, stem cell growth factor project, biochemical, small-molecule microarray, fluorescence 635/667 (AID 1087).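 Also: score merges spot fluorescence at 667nm with spot signal to noise ratio.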 The conditions noted are these: higher = more signal.

Sequence of Pro-neuregulin-1, membrane-bound isoform (Homo sapiens) (Q02297 whole entry, looked up, the tested form may be a part, canonical isoform): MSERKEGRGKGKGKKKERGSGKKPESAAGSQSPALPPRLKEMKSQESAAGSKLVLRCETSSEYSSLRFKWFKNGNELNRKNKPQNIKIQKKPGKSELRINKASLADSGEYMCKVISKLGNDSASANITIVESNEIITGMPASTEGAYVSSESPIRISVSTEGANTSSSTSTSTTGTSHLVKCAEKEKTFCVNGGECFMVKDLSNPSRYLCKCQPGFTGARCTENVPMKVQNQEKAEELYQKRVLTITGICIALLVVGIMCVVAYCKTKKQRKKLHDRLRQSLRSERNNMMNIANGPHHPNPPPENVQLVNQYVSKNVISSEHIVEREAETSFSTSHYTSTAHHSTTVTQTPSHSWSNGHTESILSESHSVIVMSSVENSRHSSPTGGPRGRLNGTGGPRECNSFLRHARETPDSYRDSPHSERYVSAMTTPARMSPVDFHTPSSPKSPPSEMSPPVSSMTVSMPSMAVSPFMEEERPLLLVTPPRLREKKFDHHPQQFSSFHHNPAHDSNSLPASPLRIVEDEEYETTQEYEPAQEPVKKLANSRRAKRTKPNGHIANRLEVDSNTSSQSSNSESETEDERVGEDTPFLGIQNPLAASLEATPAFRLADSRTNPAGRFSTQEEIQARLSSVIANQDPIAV
Sequence of Neurogenic locus notch homolog protein 2 (Homo sapiens) (Q04721 whole entry, looked up, canonical isoform): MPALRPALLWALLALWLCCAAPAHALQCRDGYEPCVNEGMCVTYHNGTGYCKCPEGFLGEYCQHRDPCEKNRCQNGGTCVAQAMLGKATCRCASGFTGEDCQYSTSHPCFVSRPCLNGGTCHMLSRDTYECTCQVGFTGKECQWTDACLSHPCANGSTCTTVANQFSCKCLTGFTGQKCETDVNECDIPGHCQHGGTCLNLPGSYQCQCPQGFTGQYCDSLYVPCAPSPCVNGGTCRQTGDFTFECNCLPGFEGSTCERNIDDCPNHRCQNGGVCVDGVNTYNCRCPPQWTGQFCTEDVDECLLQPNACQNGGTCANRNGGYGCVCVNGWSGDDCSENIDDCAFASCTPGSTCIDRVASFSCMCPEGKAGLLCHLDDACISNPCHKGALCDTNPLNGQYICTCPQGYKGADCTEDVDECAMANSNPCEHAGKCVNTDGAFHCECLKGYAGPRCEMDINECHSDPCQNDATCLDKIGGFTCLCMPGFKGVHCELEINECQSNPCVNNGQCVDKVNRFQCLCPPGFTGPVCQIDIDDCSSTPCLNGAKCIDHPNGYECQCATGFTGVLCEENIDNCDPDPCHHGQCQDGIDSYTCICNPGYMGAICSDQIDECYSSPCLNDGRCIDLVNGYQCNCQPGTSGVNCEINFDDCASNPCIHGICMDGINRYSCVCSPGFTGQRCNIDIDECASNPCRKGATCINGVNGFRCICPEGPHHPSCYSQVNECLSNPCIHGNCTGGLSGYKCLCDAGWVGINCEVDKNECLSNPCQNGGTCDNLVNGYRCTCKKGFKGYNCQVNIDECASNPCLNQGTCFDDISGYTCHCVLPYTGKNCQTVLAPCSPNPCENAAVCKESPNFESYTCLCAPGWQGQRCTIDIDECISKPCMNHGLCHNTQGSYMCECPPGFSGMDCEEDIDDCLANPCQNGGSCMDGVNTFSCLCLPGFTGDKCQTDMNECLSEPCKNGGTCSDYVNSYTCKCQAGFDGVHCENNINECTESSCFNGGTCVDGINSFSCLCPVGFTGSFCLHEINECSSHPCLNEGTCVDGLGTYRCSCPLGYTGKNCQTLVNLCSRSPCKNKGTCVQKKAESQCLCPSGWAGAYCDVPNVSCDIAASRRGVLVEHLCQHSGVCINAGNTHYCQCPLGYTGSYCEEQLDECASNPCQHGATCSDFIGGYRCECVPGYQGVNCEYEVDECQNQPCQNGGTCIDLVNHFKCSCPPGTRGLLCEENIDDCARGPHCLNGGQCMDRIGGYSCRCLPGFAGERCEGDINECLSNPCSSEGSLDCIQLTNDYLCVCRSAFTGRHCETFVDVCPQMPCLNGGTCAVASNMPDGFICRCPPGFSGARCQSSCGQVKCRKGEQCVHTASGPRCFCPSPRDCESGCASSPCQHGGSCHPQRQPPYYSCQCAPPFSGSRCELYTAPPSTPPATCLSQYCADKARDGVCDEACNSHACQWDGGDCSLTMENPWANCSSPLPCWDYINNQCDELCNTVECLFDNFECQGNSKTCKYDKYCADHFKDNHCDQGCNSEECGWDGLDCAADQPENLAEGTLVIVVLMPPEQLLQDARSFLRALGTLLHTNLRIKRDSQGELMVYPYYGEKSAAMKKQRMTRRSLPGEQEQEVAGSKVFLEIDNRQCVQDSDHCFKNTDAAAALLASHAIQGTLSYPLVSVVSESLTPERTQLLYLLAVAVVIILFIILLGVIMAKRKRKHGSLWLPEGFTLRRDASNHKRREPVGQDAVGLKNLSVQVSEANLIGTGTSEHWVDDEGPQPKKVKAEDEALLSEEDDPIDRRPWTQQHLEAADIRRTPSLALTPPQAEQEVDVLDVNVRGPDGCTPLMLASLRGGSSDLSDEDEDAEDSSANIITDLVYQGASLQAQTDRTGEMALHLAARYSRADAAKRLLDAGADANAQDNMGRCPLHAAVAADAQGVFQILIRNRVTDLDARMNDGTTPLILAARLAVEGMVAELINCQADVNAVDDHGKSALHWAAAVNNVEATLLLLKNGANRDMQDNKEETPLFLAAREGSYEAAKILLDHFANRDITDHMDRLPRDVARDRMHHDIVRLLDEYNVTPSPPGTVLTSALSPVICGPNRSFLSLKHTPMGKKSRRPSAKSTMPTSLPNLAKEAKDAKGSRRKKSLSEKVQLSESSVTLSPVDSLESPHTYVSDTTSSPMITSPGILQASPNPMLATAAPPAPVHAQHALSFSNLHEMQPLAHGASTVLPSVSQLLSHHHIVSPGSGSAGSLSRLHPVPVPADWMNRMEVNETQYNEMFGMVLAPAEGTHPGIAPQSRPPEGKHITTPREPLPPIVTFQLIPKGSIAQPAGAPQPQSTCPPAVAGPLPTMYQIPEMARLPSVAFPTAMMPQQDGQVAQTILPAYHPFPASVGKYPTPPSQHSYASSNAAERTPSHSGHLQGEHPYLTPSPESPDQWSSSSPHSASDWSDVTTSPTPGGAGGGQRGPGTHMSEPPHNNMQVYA

Regarding `CO[C@H]1COC(=O)[C@H](C)NC(=O)[C@@H](C)COC(=O)[C@H]2CCCN2C(=O)CC=C[C@H]1C`, the composite z-score in [1] was -0.403; in assay [2] it was 1.06; in assay [3] it was -0.216; in assay [4], 0.347; in assay [5], 0.338; in [6], -0.499. Moreover, the composite z-score was 0.175 in assay [7], -0.0694 in assay [9] and -0.179 in [10]. Also, the z-score in [8] is -0.345 (inactive).

As for `CCOC(=O)NN=C1C[C@@H](O)[C@@H](O)[C@@H]2[C@@H]3C(=O)N([C@@H](C)c4ccccc4)C(=O)[C@@H]3CC[C@H]12`, the composite z-score in [1] was -0.322; in assay [2] it was -0.0183; in [3], -0.085; in assay [4], 0.321; in [5] it was 0.453; in assay [6], -0.0718. Further, the figures for the composite z-score in assay [7], in assay [9] and in [10] were 0.0602, 0.252 and 0.138, respectively. Further, the z-score in assay [8] was -0.223 (inactive).

`COC(=O)CC=C[C@@H](C)[C@@H](C=NO[C@H](C)c1cn([C@H](CO)Cc2ccccc2)nn1)OC`: the composite z-score was -0.42 in assay [1]; 0.44 in [2]; -0.0867 in assay [3]; 0.257 in assay [4]; -0.0484 in [5]; -0.0545 in assay [6]. The figures for the composite z-score in assay [7], in assay [9] and in assay [10] were 0.516, 0.0782 and 0.189, respectively. Further, the z-score in assay [8] is 0.0621 (inactive).

On to `C=CC[C@@H]1C=C[C@H](ON=C(C)CCC(=O)OC[C@H]2O[C@H](C#Cc3ccccc3)C=C[C@@H]2Oc2ccc(C)cc2)[C@@H](CO)O1`, for which the composite z-score in assay [1] is -0.566; in assay [2] it was 0.692; in assay [3], 0.0624; in assay [4], 0.782; in [5], 1.12; in [6] it was 0.661. In addition, the composite z-score in [7] is 0.984; in [9], 0.203; in [10], 0.0373. Besides, the z-score in [8] is -0.349 (inactive).

With `CO[C@H]1COC(=O)CC=C[C@@H](C)[C@H](OC)COC(=O)CCC[C@@H]1C`, the composite z-score is -0.344 in assay [1]; 1.58 in assay [2]; -0.187 in [3]; 0.238 in assay [4]; -0.438 in [5]; -0.35 in assay [6]. In addition, the composite z-score is -0.137 in assay [7], -0.126 in assay [9] and 0.176 in [10]. Further, the z-score in [8] was 0.444 (inactive).

`Cc1ccc(S(=O)(=O)OC[C@H]2CN3[C@H](c4ccc(Br)cc4)[C@@H](C)CC[C@H]3C(=O)O2)cc1`: the composite z-score was -0.307 in assay [1]; 0.0709 in assay [2]; -0.106 in assay [3]; 0.255 in [4]; 0.0993 in assay [5]; 0.0865 in assay [6]. Besides, the results for the composite z-score in assay [7], in assay [9] and in assay [10] were 1.01, -0.164 and -0.191, respectively. The z-score in assay [8] is -0.636 (inactive).

With `CCOC(=O)[C@H](CC(C)C)NC(=O)CCC1CC(OC(=O)NCc2ccc3c(c2)OCO3)CC2(CCCC(COC(=O)NCCCN3CCCC3=O)O2)O1` (stereo not given in full), the composite z-score in [1] was -0.303; in assay [2] it was 0.322; in [3], -0.087; in assay [4] it was 0.706; in [5], 0.99; in [6], 0.817. The composite z-score in assay [7] is 0.984; in assay [9], 0.465; in assay [10], -0.0645. In addition, the z-score in [8] was 0.584 (inactive).

With `Cc1ccc(S(=O)(=O)N[C@H]2COC(=O)CC=C[C@@H](C)COC(=O)CC=C[C@@H]2C)cc1`, the composite z-score in assay [1] was -0.537; in [2] it was 0.604; in assay [3], -0.135; in [4], 0.0963; in assay [5], -0.094; in assay [6] it was -0.326. In addition, the composite z-score in assay [7] is -0.0175; in assay [9], -0.135; in assay [10] it was -0.466. The z-score in [8] was 0.999 (inactive).

On to `CC(C)=CCCC(C)=CCON=C1C[C@@H](O)[C@@H](O)[C@@H]2[C@@H]3C(=O)N(C[C@@H]4CCCO4)C(=O)[C@@H]3CC[C@H]12`, for which the composite z-score in assay [1] was -0.532; in assay [2], 1.78; in assay [3], -0.142; in assay [4], 0.508; in assay [5], 0.583; in [6], 0.447. Besides, the figures for the composite z-score in assay [7], in assay [9] and in assay [10] were 1.05, 0.417 and -0.0645, respectively. The z-score in assay [8] is -0.0588 (inactive).

With `CCOC(=O)[C@H](CC(C)C)NC(=O)CCC1CC(OC(=O)NCc2ccc3c(c2)OCO3)CC2(CCCC(COC(=O)NCc3cccc(C(F)(F)F)c3)O2)O1` (stereo not given in full), the composite z-score in assay [1] was -0.109; in assay [2], -0.249; in assay [3] it was -0.0841; in assay [4], 0.371; in assay [5] it was 0.421; in assay [6] it was 0.0839. Besides, the composite z-score in assay [7] is 0.445; in assay [9], 0.0884; in [10], -0.0994. Besides, the z-score in [8] was 0.31 (inactive).

In the case of `O=C1C[C@@H](O)[C@@H](O)[C@@H]2[C@@H]3C(=O)N(c4cccc(Oc5ccccc5)c4)C(=O)[C@@H]3CC[C@H]12`, the composite z-score was -0.499 in assay [1]; 0.247 in assay [2]; -0.0985 in assay [3]; 0.206 in assay [4]; 0.484 in assay [5]; 0.241 in [6]. Further, the composite z-score in assay [7] is 0.413; in [9], 0.167; in [10], -0.153. Also, in assay [8], the z-score is -0.0447 (inactive).

Consider `C=Cc1ccc([C@H]2N[C@H](C(=O)O)CC[C@@H]2C)cc1`, for which the composite z-score is -0.372 in assay [1]; 0.056 in [2]; -0.156 in [3]; 0.145 in [4]; -0.226 in assay [5]; -0.284 in assay [6]. Besides, the composite z-score in [7] was 0.564; in assay [9], -0.0301; in [10], 0.0399. Besides, in assay [8], the z-score was 1.35 (inactive).

On to `CCOC(=O)[C@H](Cc1ccccc1)NC(=O)CCC1CC(OC(=O)NCc2cccc3ccccc23)CC2(CCCC(COC(=O)NCc3cccc(C(F)(F)F)c3)O2)O1` (stereo not given in full), for which the composite z-score in [1] was -0.223; in [2], -0.549; in assay [3] it was -0.0934; in assay [4], 0.19; in assay [5], 0.211; in [6], 0.567. Further, the composite z-score was 0.74 in [7], -0.143 in [9] and -0.0645 in [10]. The z-score in assay [8] was -1.05 (inactive).
